Experiment in all cases: NCI-60 one-dose screen, 48 h (100 = growth as untreated, 0 = no growth, -100 = all killed)
One assay concerns HCT-15 colon. To be noted: 10 µM unless noted.
In the next assay the test system is HT29 colon. The following applies: 10 µM unless noted.
The subject of the next assay is SNB-75 CNS. To be noted: 10 µM unless noted.
Another assay concerns SNB-19 CNS. To be noted: 10 µM unless noted.
The test system of the next assay is PC-3 prostate. The following applies: 10 µM unless noted.
A further assay relates to SK-MEL-5 melanoma. The following applies: 10 µM unless noted.
Another assay deals with UACC-62 melanoma. To be noted: 10 µM unless noted.
Another assay relates to LOX IMVI melanoma. To be noted: 10 µM.
The subject of the next assay is SK-MEL-28 melanoma. To be noted: 10 µM unless noted.
For another assay, the system named is SK-MEL-2 melanoma. The following applies: 10 µM unless noted.
The test system of the next assay is EKVX NSCLC. The following applies: 10 µM unless noted.
Another assay relates to SN12C renal. The following applies: 10 µM unless noted.
The test system of another assay is UO-31 renal. To be noted: 10 µM unless noted.
A further assay relates to TK-10 renal. The following applies: 10 µM unless noted.
In the next assay the test system is ACHN renal. The following applies: 10 µM unless noted.
The next assay has as its system CAKI-1 renal. The following applies: 10 µM unless noted.
The test system of the next assay is A498 renal. To be noted: 10 µM unless noted.
The test system of another assay is MOLT-4 leukemia. To be noted: 10 µM unless noted.
The next assay concerns U251 CNS. To be noted: 10 µM unless noted.
The test system of another assay is CCRF-CEM leukemia. To be noted: 10 µM unless noted.

Compounds without any hit were thinned out: in the full panel of roughly 83,000, 20% have a hit.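 Plates (96-well) were seeded with cells, treated with compound at one concentration, and incubated for 48 hours before percent growth was determined.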 A number with no mark means an inactive call. Active and inactive are the calls of the source. Rule for the calls: active = growth percent below 10; inactive = the rest.

Turning to `C[C@H](CCC[C@H](C)OS(=O)(=O)c1ccccc1)OS(=O)(=O)c1ccccc1`, the growth with HCT-15 colon is 101%; in the assay with HT29 colon it was 111%; in the assay on SNB-75 CNS, 88%; in the assay on SNB-19 CNS, 94.5%; with PC-3 prostate, 108%; in the assay with SK-MEL-5 melanoma it was 114%. Moreover, the growth is 89.8% in the assay with UACC-62 melanoma; 101% with LOX IMVI melanoma; 118% in the assay with SK-MEL-28 melanoma; 98.8% in the assay with SK-MEL-2 melanoma; 95.2% in the assay with EKVX NSCLC; 99.3% with SN12C renal. Besides, the growth in the assay with UO-31 renal is 78.8%; in the assay with TK-10 renal, 103%; in the assay on ACHN renal, 106%; in the assay on CAKI-1 renal, 92.6%; in the assay on A498 renal it was 133%; in the assay with MOLT-4 leukemia, 115%.

For the compound `O=[N+]([O-])c1ccc2[nH]c(=S)n(/C=C(/c3ccc(Cl)cc3Cl)S(=O)(=O)Cc3ccc(Cl)cc3Cl)c2c1`, the growth is 101% in the assay with HCT-15 colon; 98.9% in the assay on HT29 colon; 108% in the assay with SNB-75 CNS; 102% in the assay on SNB-19 CNS; 98.1% in the assay on U251 CNS; 101% in the assay with SK-MEL-5 melanoma. In addition, the growth with UACC-62 melanoma is 101%; in the assay with LOX IMVI melanoma it was 98.6%; in the assay with SK-MEL-28 melanoma it was 110%; in the assay on SK-MEL-2 melanoma, 102%; with EKVX NSCLC, 92.9%; in the assay on SN12C renal it was 94.6%. For the same compound, the growth is 97.2% in the assay on UO-31 renal; 101% with TK-10 renal; 97.4% in the assay on CAKI-1 renal; 103% with A498 renal; 103% in the assay on CCRF-CEM leukemia; 98.3% in the assay on MOLT-4 leukemia.

Consider `CC(=O)CSc1ncnc2nc[nH]c12`, for which the growth in the assay on HCT-15 colon was 96.1%; with HT29 colon, 104%; with SNB-75 CNS, 89.3%; in the assay with SNB-19 CNS, 99.7%; with U251 CNS, 101%; with SK-MEL-5 melanoma it was 95.8%. The growth in the assay on UACC-62 melanoma was 74.6%; in the assay on LOX IMVI melanoma, 42.2%; in the assay with SK-MEL-28 melanoma, 82.3%; in the assay on SK-MEL-2 melanoma it was 95%; in the assay on EKVX NSCLC, 95.4%; in the assay on SN12C renal it was 96.9%. Moreover, the growth in the assay with UO-31 renal was 88.1%; in the assay with ACHN renal, 93%; with CAKI-1 renal, 80.9%; in the assay on A498 renal it was 66.1%; with CCRF-CEM leukemia it was 89.3%; in the assay with MOLT-4 leukemia, 87.4%.

Consider `CC(=O)/C(C)=N\OC(=O)Nc1ccccc1`, for which the growth was 103% in the assay on HCT-15 colon; 99.4% in the assay on HT29 colon; 82.7% in the assay on SNB-75 CNS; 98% in the assay with SNB-19 CNS; 97.5% with PC-3 prostate; 99.1% in the assay with SK-MEL-5 melanoma. The growth with UACC-62 melanoma is 107%; with LOX IMVI melanoma it was 94.6%; with SK-MEL-28 melanoma it was 112%; in the assay with SK-MEL-2 melanoma it was 107%; with EKVX NSCLC, 95.6%; in the assay on SN12C renal it was 107%. In addition, the growth with UO-31 renal was 80.8%; in the assay on TK-10 renal it was 97.5%; with ACHN renal, 101%; with CAKI-1 renal it was 97.8%; in the assay on A498 renal, 101%; with MOLT-4 leukemia it was 90.4%.

With `CCOC(=O)N[C@H]1CCc2cc(OC)c(OC)c(OC)c2-c2ccc(SC)c(=O)cc21`, the growth with HCT-15 colon was 7.82% (active); in the assay with HT29 colon, 7.57% (active); in the assay on SNB-75 CNS, 44.3%; with SNB-19 CNS it was 30.8%; in the assay with PC-3 prostate it was 27.7%; in the assay with SK-MEL-5 melanoma, -51.3% (active). For the same compound, the growth was 39.9% with UACC-62 melanoma; 22.4% in the assay with LOX IMVI melanoma; 60.1% with SK-MEL-28 melanoma; 32.2% in the assay with SK-MEL-2 melanoma; 31.6% with EKVX NSCLC; 26.8% in the assay with SN12C renal. For the same compound, the growth was 47% in the assay with UO-31 renal; 43.7% in the assay on TK-10 renal; 28.3% with ACHN renal; 19.7% in the assay on CAKI-1 renal; 21.9% with CCRF-CEM leukemia; 9.15% (active) in the assay with MOLT-4 leukemia.

For the compound `Cc1cc(Cl)cc(Cc2cc(Cl)cc(C)c2O)c1O`, the growth is 12.4% in the assay with HCT-15 colon; 98.1% in the assay on HT29 colon; 19.3% in the assay with SNB-75 CNS; 17.3% with SNB-19 CNS; 8.37% (active) in the assay on U251 CNS; 6.88% (active) in the assay with SK-MEL-5 melanoma. Moreover, the growth was 16.1% with UACC-62 melanoma; 5.44% (active) in the assay with LOX IMVI melanoma; 22.6% with SK-MEL-28 melanoma; -18.1% (active) in the assay on SK-MEL-2 melanoma; 53.9% in the assay with EKVX NSCLC; 2.59% (active) in the assay with SN12C renal. The growth is 7.78% (active) with UO-31 renal; 34.6% with TK-10 renal; 3.84% (active) in the assay with CAKI-1 renal; 5.51% (active) in the assay on CCRF-CEM leukemia; -15.1% (active) in the assay on MOLT-4 leukemia.

Turning to `C(=C\c1ccncc1)/c1ccncc1`, the growth with HCT-15 colon was 96.3%; in the assay on HT29 colon it was 99%; with SNB-75 CNS, 89.6%; in the assay with SNB-19 CNS it was 94.5%; with U251 CNS, 97.1%; in the assay on SK-MEL-5 melanoma, 101%. Besides, the growth is 90.1% with UACC-62 melanoma; 94.2% in the assay with LOX IMVI melanoma; 104% in the assay on SK-MEL-28 melanoma; 88.2% with SK-MEL-2 melanoma; 105% with EKVX NSCLC; 84.7% with UO-31 renal. The growth is 102% with TK-10 renal; 98.9% in the assay on ACHN renal; 129% in the assay on CAKI-1 renal; 120% with A498 renal; 101% in the assay on CCRF-CEM leukemia.

Turning to `O=C1NC(=O)/C(=C\c2ccncc2)N1`, the growth in the assay with HCT-15 colon is 98.7%; with HT29 colon it was 99.7%; in the assay with SNB-75 CNS it was 92%; with SNB-19 CNS, 101%; with U251 CNS it was 100%; in the assay on SK-MEL-5 melanoma, 97.2%. For the same compound, the growth in the assay with UACC-62 melanoma was 95.8%; in the assay on LOX IMVI melanoma, 100%; in the assay on SK-MEL-28 melanoma, 101%; with SK-MEL-2 melanoma, 104%; with EKVX NSCLC, 95.5%; with SN12C renal, 95.9%. Also, the growth was 95.5% in the assay on UO-31 renal; 105% in the assay with TK-10 renal; 97.9% in the assay on ACHN renal; 100% with CAKI-1 renal; 94.1% in the assay with A498 renal; 105% with CCRF-CEM leukemia. Further, the growth in the assay on MOLT-4 leukemia is 111%.

The values are drawn from PubChem BioAssay (NCI).
